Measurements published in PubChem BioAssay.
Values without a mark were called inactive. Activity calls are given as the source filed them.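 How the source made its calls, unless noted: active means viability loss from added drug above about 55%, and viability with drug at most 40%, in both replicates (limit read from the data, passing the limit was not always enough); inconclusive means both conditions met in only one replicate; inactive means neither replicate meets both conditions.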

Test: H69AR cell proliferation blockers – human, duplicate replicates, primary screen (AID 580;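 active means viability at or under a set limit in both replicates, limit being median viability minus 3 SD, cut at about 48% in these data, passing the limit was not always enough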;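 further: 100% = mean luminescence of untreated wells and 0% = no signal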)
Conditions: H69AR lung tumor cells viability, ATP luminescence, 72 h; at 10 µM; stronger effect = lower value

| SMILES | viability |
| --- | --- |
| O=C(Cn1nnc(-c2cccc(C(F)(F)F)c2)n1)NC(=O)NCc1ccco1 | 74.1% |
| Cc1cccc(NS(=O)(=O)c2cc(C(=O)OCC(=O)Nc3cc(C)on3)ccc2C)c1 | 112% |
| O=C(O)c1c(Cl)c(Cl)c(Cl)c(Cl)c1C(=O)N1CCOCC1 | 95.7% |
| CCN1CCCC1CNC(=O)CS(=O)(=O)Cc1nc(-c2ccccc2C)oc1C (stereo not given) | 88.1% |
| Cc1ccc(OCC(O)Cn2c(=N)n(CCN3CCCCC3)c3ccccc32)cc1 (stereo not given) | 18.6% (active) |
| O=C1c2ccccc2CN1CCNS(=O)(=O)c1ccc(Cl)cc1 | 88% |
| COC(=O)C1CCN(C(=O)c2sc3nc(-c4ccc(F)cc4)cn3c2C)CC1 | 100% |
| CCCCc1cc(=O)oc2cc(C)cc(OC(C)C(=O)O)c12 (stereo not given) | 104% |
| COc1cccc(OC)c1OCCN1CCN(C(=O)c2ccco2)CC1 | 95.8% |
| CC(C)NC(=O)CSCc1ccccc1Cl | 94.8% |
| CC(=O)N1CCN(c2ccc(N=Cc3c(O)n(Cc4ccccc4)c(=O)[nH]c3=O)cc2)CC1 | 94.6% |
| CCC1=C(C(=O)OC)C(c2cc(OC)ccc2OC)C(C#N)=C(N)O1 (stereo not given) | 87.2% |
| CCCCCn1c(CN2CCN(C(=O)OCC)CC2)nc2c1c(=O)[nH]c(=O)n2C | 98.5% |
| Cc1ccc(N2CCN(C(=S)c3ccc(N(C)C)cc3)CC2)cc1 | 82.6% |
| COc1ccccc1NC(=O)N1CCCC1C(=O)NC1CCCCC1 (stereo not given) | 80.1% |
| CCOc1ccc(OCC)c(NC(=O)CN2CCN(C(=O)c3ccco3)CC2)c1 | 68.8% |
| C=CCN(C(=O)CNC(=O)c1ccco1)C(C(=O)NC1CCCCC1)c1ccccc1F (stereo not given) | 100% |
| Cc1ccc2cc(CN(CC3CCCO3)S(=O)(=O)c3ccc4c(c3)OCCO4)c(=O)[nH]c2c1C (stereo not given) | 86.1% |
| COc1cc(OC)cc(-n2nnnc2SCC(=O)N2CCCC2)c1 | 87.4% |
| O=C(CSc1nnc(Cn2nnc(-c3ccccc3)n2)n1-c1ccccc1)Nc1ccc(F)cc1 | 75.7% |

| SMILES | viability |
| --- | --- |
| O=C(NC1CCCC1)c1ccc(S(=O)(=O)N2CCCC2)cc1 | 87.6% |
| C=CCSc1nnc(-c2ccccc2NC(C)=O)c(=O)[nH]1 | 93% |
| COc1ccc(C2C(=O)N(C3CCCCC3)CC(=O)N2Cc2ccco2)cc1 (stereo not given) | 97.7% |
| COc1ccc(-c2cc(O)cc(O)c2)cc1 | 87.6% |
| Cc1cccc(NC(=O)CCN2CCN(C/C=C/c3ccccc3)CC2)c1 | 86.3% |
| CCCn1c2ccccc2c2nnc(SCC(=O)OCC)nc21 | 91.2% |
| COc1cccc(C2C(C(=O)c3cc4ccccc4o3)=C(O)C(=O)N2CCN(C)C)c1OC (stereo not given) | 100% |
| O=C(COc1ccc(F)cc1Br)N1CCc2ccccc21 | 75.3% |
| S=C(c1ccc(-c2cc(Cl)ccc2Cl)o1)N1CCOCC1 | 98.5% |
| O=C(NCN1CCCCC1)c1cnccn1 | 89.9% |
| O=C(CSc1nnc(-c2ccco2)c(-c2ccco2)n1)Nc1ccccc1 | 77.6% |
| CCC1(c2ccc(F)cc2)NC(=O)N(CC(=O)c2ccc[nH]2)C1=O (stereo not given) | 96.6% |
| CCN1CCN(C(=O)c2ccc3c(=O)n(C4CCCC4)c(=S)[nH]c3c2)CC1 | 84.7% |
| N#CC1=C(N)SC(N)=C(C#N)C1CCc1ccccc1 | 23.3% (active) |
| O=C(NCc1ccc2c(c1)OCO2)C1CCCN(S(=O)(=O)c2cccnc2)C1 (stereo not given) | 92.4% |
| Cc1cccc(-c2noc(CCC(=O)Nc3ccccc3)n2)c1 | 91.2% |
| Nc1ncnc(Nc2ccccc2C(F)(F)F)n1 | 95.6% |
| CCNc1nc(N2CCCCC2)nc(-n2nnc(C(=O)OCC)c2C)n1 | 95.7% |
| Cc1ccc(S(=O)(=O)N2CCCC(C(=O)NC3=NCCS3)C2)cc1 (stereo not given) | 91.8% |
| O=C1C(C=NCCCn2ccnc2)=C(O)c2ccccc21 | 99.2% |

Test: MRP1 drug-resistance reversers in H69AR cells – cell-based, doxorubicin co-treatment, pilot screen (AID 601)
Conditions: H69AR cells + 2 uM doxorubicin, CellTiter-Glo, 72 h; at 10 µM; stronger effect = higher value

| SMILES | differential viability (reversal) [%] |
| --- | --- |
| O=C(Cn1nnc(-c2cccc(C(F)(F)F)c2)n1)NC(=O)NCc1ccco1 | -3.41 |
| Cc1cccc(NS(=O)(=O)c2cc(C(=O)OCC(=O)Nc3cc(C)on3)ccc2C)c1 | 10.1 |
| O=C(O)c1c(Cl)c(Cl)c(Cl)c(Cl)c1C(=O)N1CCOCC1 | 2.91 |
| CCN1CCCC1CNC(=O)CS(=O)(=O)Cc1nc(-c2ccccc2C)oc1C (stereo not given) | 0.015 |
| Cc1ccc(OCC(O)Cn2c(=N)n(CCN3CCCCC3)c3ccccc32)cc1 (stereo not given) | -3.16 |
| O=C1c2ccccc2CN1CCNS(=O)(=O)c1ccc(Cl)cc1 | 3.27 |
| COC(=O)C1CCN(C(=O)c2sc3nc(-c4ccc(F)cc4)cn3c2C)CC1 | 22.1 |
| CCCCc1cc(=O)oc2cc(C)cc(OC(C)C(=O)O)c12 (stereo not given) | 8.19 |
| COc1cccc(OC)c1OCCN1CCN(C(=O)c2ccco2)CC1 | 10.7 |
| CC(C)NC(=O)CSCc1ccccc1Cl | 18 |
| CC(=O)N1CCN(c2ccc(N=Cc3c(O)n(Cc4ccccc4)c(=O)[nH]c3=O)cc2)CC1 | -3.64 |
| CCC1=C(C(=O)OC)C(c2cc(OC)ccc2OC)C(C#N)=C(N)O1 (stereo not given) | -0.035 |
| CCCCCn1c(CN2CCN(C(=O)OCC)CC2)nc2c1c(=O)[nH]c(=O)n2C | 15.8 |
| Cc1ccc(N2CCN(C(=S)c3ccc(N(C)C)cc3)CC2)cc1 | -9.83 |
| COc1ccccc1NC(=O)N1CCCC1C(=O)NC1CCCCC1 (stereo not given) | -4.57 |
| CCOc1ccc(OCC)c(NC(=O)CN2CCN(C(=O)c3ccco3)CC2)c1 | 38.1 |
| C=CCN(C(=O)CNC(=O)c1ccco1)C(C(=O)NC1CCCCC1)c1ccccc1F (stereo not given) | 6.92 |
| Cc1ccc2cc(CN(CC3CCCO3)S(=O)(=O)c3ccc4c(c3)OCCO4)c(=O)[nH]c2c1C (stereo not given) | 3.25 |
| COc1cc(OC)cc(-n2nnnc2SCC(=O)N2CCCC2)c1 | -4.62 |
| O=C(CSc1nnc(Cn2nnc(-c3ccccc3)n2)n1-c1ccccc1)Nc1ccc(F)cc1 | 3.96 |

| SMILES | differential viability (reversal) [%] |
| --- | --- |
| O=C(NC1CCCC1)c1ccc(S(=O)(=O)N2CCCC2)cc1 | -7.37 |
| C=CCSc1nnc(-c2ccccc2NC(C)=O)c(=O)[nH]1 | 9.55 |
| COc1ccc(C2C(=O)N(C3CCCCC3)CC(=O)N2Cc2ccco2)cc1 (stereo not given) | 18.2 |
| COc1ccc(-c2cc(O)cc(O)c2)cc1 | 7.77 |
| Cc1cccc(NC(=O)CCN2CCN(C/C=C/c3ccccc3)CC2)c1 | -9.71 |
| CCCn1c2ccccc2c2nnc(SCC(=O)OCC)nc21 | 11 |
| COc1cccc(C2C(C(=O)c3cc4ccccc4o3)=C(O)C(=O)N2CCN(C)C)c1OC (stereo not given) | 4.93 |
| O=C(COc1ccc(F)cc1Br)N1CCc2ccccc21 | -6 |
| S=C(c1ccc(-c2cc(Cl)ccc2Cl)o1)N1CCOCC1 | -8.1 |
| O=C(NCN1CCCCC1)c1cnccn1 | -16.5 |
| O=C(CSc1nnc(-c2ccco2)c(-c2ccco2)n1)Nc1ccccc1 | -12.2 |
| CCC1(c2ccc(F)cc2)NC(=O)N(CC(=O)c2ccc[nH]2)C1=O (stereo not given) | 9.76 |
| CCN1CCN(C(=O)c2ccc3c(=O)n(C4CCCC4)c(=S)[nH]c3c2)CC1 | 9.82 |
| N#CC1=C(N)SC(N)=C(C#N)C1CCc1ccccc1 | -8.65 |
| O=C(NCc1ccc2c(c1)OCO2)C1CCCN(S(=O)(=O)c2cccnc2)C1 (stereo not given) | 7.61 |
| Cc1cccc(-c2noc(CCC(=O)Nc3ccccc3)n2)c1 | 6.29 |
| Nc1ncnc(Nc2ccccc2C(F)(F)F)n1 | 2.26 |
| CCNc1nc(N2CCCCC2)nc(-n2nnc(C(=O)OCC)c2C)n1 | 1.31 |
| Cc1ccc(S(=O)(=O)N2CCCC(C(=O)NC3=NCCS3)C2)cc1 (stereo not given) | 6.39 |
| O=C1C(C=NCCCn2ccnc2)=C(O)c2ccccc21 | 17.2 |
